This passage reports Potency, viability (% of control) and viability, % of control results from PubChem BioAssay (NCATS).

Molecules are shown by their SMILES. Inconclusive results are not listed. A number with no mark means an inactive call. The source made the active and inactive calls. Calls follow the shape of the dose curve; as a rule, active = well fitted cell-killing curve with a large enough effect; inconclusive = small, poorly fitted or top-dose-only effect, or effect the other way; inactive = no such curve, though single readings can be large or run the other way.

A short description of test [1]: Viability qHTS for spleen associated tyrosine kinase inhibitor (SYKi) naive MV4-11 cells (AID 1963823). Also: nearly all actives have a fitted effect of over 40% in size. The method, boiled down:
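Cells: MV4-11, SYK inhibitor naive, 500 per well. Treatment: library compounds, 72 hr, 37 C, 5% CO2. Read-out: CellTiter-Glo luminescence after 10 min RT.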

The nature of test [2]: Viability qHTS for spleen associated tyrosine kinase inhibitor (SYKi) drug resistant MV4-11 cells (AID 1963824). Also: nearly all actives have a fitted effect of over 35% in size. The method, boiled down:
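SYK-inhibitor-resistant MV4-11 AML cells were seeded at 500 per well onto compound and cultured 72 hours (37 °C, 5% CO2). CellTiter-Glo was then added, and after 10 min at room temperature, luminescence gave viability.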
A general note: qHTS replaces the single test concentration by a dilution series.
Potency is read from the fitted curve at half-maximal effect.

For the molecule `Cc1cccc(/C=N/Nc2cc(N3CCOCC3)n3nc(-c4ccncc4)cc3n2)c1`, the Potency was 1.03 µM (active) in test [1] and 0.291 µM (active) in test [2].

As for `COc1ccc2cc(C(C)C(=O)Oc3ccc(C(N)=S)cc3)ccc2c1` (stereo not given), the Potency entry in test [1] and in test [2] was “inactive” throughout.

For `C=C(C)C1CCC2(C(=O)O[C@@H]3O[C@H](CO[C@@H]4O[C@H](CO)[C@@H](O)[C@H](O)[C@H]4O)[C@@H](O)[C@H](O[C@@H]4O[C@@H](C)[C@H](O)[C@@H](O)[C@H]4O)[C@H]3O)CCC3(C(=O)O)C(CCC4C5(C)CCC(O)C(C)(C)C5CCC43C)C12` (stereo not given in full), in test [1], the viability (% of control) was 84.2% [at 9.25 µM]. Moreover, the viability, % of control in test [2] was 114% [at 9.25 µM].

As for `CC(C)(C)c1cc(Br)cc([C@H](CC(=O)O)NC(=O)CNC(=O)c2cc(O)cc(NC3=NCC(O)CN3)c2)c1` (stereo not given in full), the Potency entry in test [1] and in test [2] was “inactive” each time.

With `CCC/C=C/C=C/C1CC(O)C(O)C(=O)C1CO` (stereo not given), the Potency result in test [1] and in test [2] was “inactive” each time.

Regarding `COC(=O)C1=CO[C@@H](O[C@@H]2O[C@H](CO)[C@@H](O)[C@H](O)[C@H]2O)[C@@H]2C(C)CC(=O)[C@]12O` (stereo not given in full), the Potency result in test [1] and in test [2] was “inactive” throughout.

Take `CC1(CO)CCCC2(C)C1C(OC(=O)c1ccccc1)CC1C(=O)OCC12O` (stereo not given): the Potency result in test [1] and in test [2] was “inactive” throughout.

For `N[C@@H](Cn1ccc(=O)c(O)c1)C(=O)O`, in test [1], the viability (% of control) is 88% [at 4.97 µM]. For the same molecule, the viability, % of control in test [2] is 98% [at 4.97 µM].

For `COC(=O)N/N=C/c1c[n+]([O-])c2ccccc2[n+]1[O-]`, the Potency result in test [1] and in test [2] was “inactive” each time.

Regarding `NC1(C(=O)NC(CCO)c2ccc(Cl)cc2)CCN(c2ncnc3[nH]ccc23)CC1` (stereo not given), the Potency in test [1] was 2.31 µM (active); in test [2], 4.11 µM (active).

Regarding `CNCCC=C1c2ccccc2CCc2ccccc21`, the results for the Potency in test [1] and in test [2] were 11.6 µM (active) and 14.6 µM (active), respectively.

Take `N[C@@]1(C(=O)O)CC[C@H]2[C@H](C(=O)O)[C@H]21`: the Potency entry in test [1] and in test [2] was “inactive” in each case.

For the molecule `COc1ccc(CCc2nc3cc(-c4c(C)noc4C)ccc3n2CC(C)N2CCOCC2)cc1Cl` (stereo not given), the Potency is 4.11 µM (active) in test [1] and 5.17 µM (active) in test [2].

Consider `CC(C)C(C#N)O[C@@H]1O[C@H](CO[C@@H]2O[C@@H](C)[C@H](O)[C@@H](O)[C@H]2O)[C@@H](O)[C@H](O)[C@H]1O` (stereo not given in full), for which the Potency result in test [1] and in test [2] was “inactive” in each case.

With `O=C(Nc1ccc(Cl)cc1)C1CCCN(C(=O)c2cccc(-c3ccco3)c2)C1` (stereo not given), the Potency in test [1] and in test [2] was 8.2 µM (active) throughout.

For `CC1(C)CCCC2(C)C1CC=C1C(=O)OC(O)C12O` (stereo not given), the Potency result in test [1] and in test [2] was “inactive” in each case.

For `CC(=O)NCCCCn1c2c(c3ccccc31)C(=O)NCC2`, the Potency result in test [1] and in test [2] was “inactive” each time.

Regarding `C=C1C(=O)O[C@@H]2/C=C(\CO)CC/C=C(/C=O)C[C@H](O)[C@@H]12`, the Potency is 4.11 µM (active) in test [1] and 3.26 µM (active) in test [2].

For `CC1=CC(=O)CC(C)(C)C1CCC(C)OC1OC(COC(=O)c2cc(O)c(O)c(O)c2)C(O)C(O)C1O` (stereo not given), the Potency entry in test [1] and in test [2] was “inactive” throughout.

For the molecule `CC1OC(O[C@@H]2[C@@H](O)[C@H](OC(=O)[C@]34CCC(C)(C)C[C@H]3C3=CCC5[C@@]6(C)CC[C@H](O[C@@H]7O[C@H](C(=O)O)[C@@H](O)[C@H](O[C@@H]8OC[C@@H](O)[C@H](O)[C@H]8O)[C@H]7O[C@@H]7O[C@H](CO)[C@H](O)[C@H](O)[C@H]7O)[C@@](C)(C=O)C6CC[C@@]5(C)[C@]3(C)C[C@H]4O)O[C@H](C)[C@@H]2OC2OC(C)C(OC3OCC(O)C(O)C3O)C(O)C2O)C(O)C(O)C1O` (stereo not given in full), the viability (% of control) in test [1] is 94.8% [at 9.25 µM]. Further, in test [2], the viability, % of control was 106% [at 9.25 µM].

Regarding `C[C@@H]1C(=O)OC[C@H]2C(C(=O)O)=C[C@@H]3CC(C)(C)C[C@]312`, the Potency entry in test [1] and in test [2] was “inactive” each time.

As to `CCCc1cc(C(=O)N[C@H](Cc2ccc(-c3cccc(OC(F)(F)F)c3)nc2)C(=O)N[C@@H]2CCNC2)sc1C`, the Potency was 6.61 µM (active) in test [1] and 7.42 µM (active) in test [2].

Take `CC1(C)CC[C@]2(C(=O)O[C@@H]3O[C@H](CO)[C@@H](O)[C@H](O)[C@H]3O)CC[C@]3(C)C(=CCC4[C@@]5(C)C[C@@H](O)[C@H](O)[C@@](C)(CO)C5[C@H](O)C[C@]43C)C2[C@@H]1O` (stereo not given in full): the Potency entry in test [1] and in test [2] was “inactive” each time.

`Nc1ncnc2c1ncn2[C@H]1CCCO1`: the Potency entry in test [1] and in test [2] was “inactive” throughout.

Regarding `Cc1nc(C#Cc2ccnc(Cl)c2)c(C)n1-c1ccc(OC(F)(F)F)cc1`, the Potency was 20.6 µM (active) in test [1] and 23.1 µM (active) in test [2].

As to `CC(=O)Nc1cccc2c1c(Sc1ccc(Cl)cc1)c(C)n2CC(=O)O`, the Potency result in test [1] and in test [2] was “inactive” each time.

`CC[C@H](CO)Nc1nc(NCc2ccc(-c3ccccn3)cc2)c2ncn(C(C)C)c2n1`: the Potency in test [1] was 0.13 µM (active); in test [2] it was 0.259 µM (active).

Turning to `CC(C)C1CCC(CO)=CC1/C=C(\CO)C(=O)OCC1(O)CCC(C(C)C)C2C=C(C(=O)O)COC(=O)C21` (stereo not given), the Potency entry in test [1] and in test [2] was “inactive” throughout.

On to `O=C(NCC(O)CO)c1ccncc1Nc1ccc(I)cc1F` (stereo not given), for which the Potency in test [1] is 0.366 µM (active); in test [2], 0.164 µM (active).

For the molecule `CN(C)Cc1ccc(-c2cnn3c(-c4cccc(NC(=O)c5cccc(C(F)(F)F)c5)c4)ccnc23)cc1`, the values for the Potency in test [1] and in test [2] were 2.91 µM (active) and 3.66 µM (active), respectively.
